Structures are written as SMILES. “And” between values parts separate entries of the source, which are not always exact repeats. Equal entries are not always repeated. The source made the active and inactive calls.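 How the source made its calls, unless noted: active means compounds whose cell count with miR-34 switched on is under 0.7 times the count with it off; inactive means the rest.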

Assay [1] in a line: Wnt pathway potentiators raising nuclear beta-catenin – imaging, WNT3A-conditioned medium, mouse C2C12, NPC library, primary screen (AID 1117326; in the data active means nuclear beta-catenin stimulation mostly above about 4.2%, no sharp cut-off; inactive means mostly below about 10%). Particulars: stronger effect = higher value.
Assay [2] can be described thus: stimulators of insulin release from INS-1E, primary screen, cell-based, 5 mM glucose, NPC library (AID 1117329;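 active means compound raises insulin release from rat beta cells at 5 mM glucose, no numeric limit stated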). The conditions noted are these: rat INS-1E insulin secretion, at 10 µM, stronger effect = higher value.
Assay [3] in a line: growth inhibition of GSK3B-pretreated HCT116 cells – cell-based, CellTiter-Glo, 0.2 to 20 µM (AID 1117336;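 active means compounds lowering colon cancer cell viability after pretreatment blocking the GSK3B kinase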). Particulars: HCT116 viability after GSK3B inhibitor, at 20 µM, stronger effect = higher value.
The nature of assay [4]: inhibition of endothelial tube formation, primary screen, imaging, VEGF stimulated, CD31 staining, tube area, NPC library (AID 1117340;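 active means compound that reduces growth-factor-driven endothelial tube area in a mixed cell culture, no cutoff stated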). The conditions noted are these: VEGF-stimulated ADSC/ECFC co-culture, at 10 µM, stronger effect = higher value.
A short description of assay [5]: GLP1 release stimulators, primary, NCI-H716, NPC library (AID 1117341;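 active means compound raises GLP1 secretion from the human gut endocrine cells, with no numeric limit stated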). The conditions noted are these: NCI-H716 cells, at 10 µM, stronger effect = higher value.
A short description of assay [6]: HCT116 colon cancer cell growth inhibition, primary screen, CellTiter-Glo luminescence, NPC library (AID 1117342;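 active means compounds that lower survival of HCT116 colon cancer cells in the luminescence readout, no numeric limit stated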). The conditions noted are these: at 20 µM (top of the series). (In general: In ATP-based viability assays light output follows the ATP content of the culture.)
A short description of assay [7]: reduced SW480 viability measured with CellTiter-Glo, NPC library, primary (AID 1117343;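 active means compounds that lower viability of the colon cancer cells in the luminescence readout, with no numeric limit stated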). Particulars: CellTiter-Glo luminescence; at 20 µM (top of the series) unless noted.
The nature of assay [8]: NPC library primary testing for decreased DLD-1 cell viability via CellTiter-Glo (AID 1117346;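 active means compounds that lower survival of DLD-1 colon cancer cells in the luminescence readout, no cutoff given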). The conditions noted are these: DLD-1 viability, CellTiter-Glo luminescence; at 20 µM (top of the series).
The nature of assay [9]: EMT-state selective cytotoxicity in co-culture – imaging, PC-3E GFP, TEM4-18 mCherry, primary screen (AID 1345086;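 active means compounds killing one labelled cell type while sparing the other, by normalised counts and ratio limits, not self-fluorescent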;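 on all read-outs here: cells exposed to compound for 72 h before imaging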;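 on red/green cell ratio (normalised): normalised mesenchymal count divided by normalised epithelial count so high means epithelial killing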). Particulars: PC-3E GFP / TEM4-18 mCherry co-culture, imaging cell counts, at 1 µM; for red/green cell ratio (normalised): actives lie on both sides, counts scaled to control wells, 1 = unselective.
The nature of assay [10]: viability loss with induced miR-34 in A549 – imaging, A549 dox-inducible miR-34, nuclei and caspase counts, primary screen (AID 1347080). Particulars: A549 miR-34 inducible, Hoechst nuclei count, 48 h.
Assay [11] is described as follows: MELAS cybrid and Rieske KO viability enhancers – cell-based, MELAS cybrids, Rieske KO mouse fibroblasts, CellTiter-Glo, primary screen (AID 1508586;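 active means mean z-score across replicates of 1.96 or higher in either the MELAS or the Rieske mutant cell line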;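 further: z relative to plate mean and SD of compound and empty wells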). The conditions noted are these: low glucose.
In assay [12] the target is NAD(+) hydrolase SARM1 (Homo sapiens) (UniProt Q6SZW1). Kind of assay: blocking NAD cleavage by SARM1 SAM-TIR – cell lysate, NAD-Glo luminescence (AID 1508614;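 active means compound whose remaining NAD level is above about 45 nM, limit read from the data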). The conditions noted are these: SAM-TIR HEK293T lysate NADase, at 1 µM, stronger effect = higher value.
Chain of NAD(+) hydrolase SARM1 (Homo sapiens) (Q6SZW1 whole entry, looked up): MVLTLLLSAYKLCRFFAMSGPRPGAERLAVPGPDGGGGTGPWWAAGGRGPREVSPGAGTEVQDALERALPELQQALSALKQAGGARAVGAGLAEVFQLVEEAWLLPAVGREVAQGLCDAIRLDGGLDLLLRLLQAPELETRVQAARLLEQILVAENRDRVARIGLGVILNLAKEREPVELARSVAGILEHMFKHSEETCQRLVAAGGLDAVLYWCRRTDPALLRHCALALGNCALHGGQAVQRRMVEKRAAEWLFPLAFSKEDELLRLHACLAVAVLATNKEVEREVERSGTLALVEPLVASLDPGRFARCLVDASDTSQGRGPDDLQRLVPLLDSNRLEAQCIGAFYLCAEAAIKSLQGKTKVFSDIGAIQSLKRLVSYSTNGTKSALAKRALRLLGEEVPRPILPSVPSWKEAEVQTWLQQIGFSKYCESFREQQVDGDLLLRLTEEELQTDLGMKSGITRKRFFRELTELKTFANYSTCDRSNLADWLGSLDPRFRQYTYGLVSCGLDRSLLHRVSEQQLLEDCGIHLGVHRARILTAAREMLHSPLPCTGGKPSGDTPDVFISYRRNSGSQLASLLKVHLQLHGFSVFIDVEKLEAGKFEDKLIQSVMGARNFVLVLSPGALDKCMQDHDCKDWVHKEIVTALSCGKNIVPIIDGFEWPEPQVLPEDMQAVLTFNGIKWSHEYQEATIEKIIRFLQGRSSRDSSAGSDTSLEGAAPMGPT
Assay [13] is described as follows: P. berghei load reduction in hepatocytes – cell-based, HepG2, luciferase luminescence, HepG2 viability, primary screen (AID 624349; in the data active means parasite load remaining mostly below about 12%, no sharp cut-off; inactive means mostly above about 10%;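 further: 100% = mean of DMSO negative control wells on the same plate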). The conditions noted are these: P. berghei liver stage in HepG2, luciferase luminescence, concentration not given here; parasite load remaining: stronger effect = lower value; viability: measured here: HepG2 viability without parasites.
A short description of assay [14]: compounds altering viability of human ES cells (AID 493140; call rule not given here;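 further: cells exposed to compounds for four days before counting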). Particulars: human embryonic stem cell survival screen; stronger effect = higher value.
Setting [15] is: measured here: epithelial PC-3E GFP cell survival.
The mark [16] stands for this setting: measured here: mesenchymal TEM4-18 mCherry cell survival.
Setting [17] is: stronger effect = lower value, cell number ratio, induced over uninduced.
Where [18] appears, read: measured here: relative caspase fold change +Dox/-Dox.
Where [19] appears, read: measured here: total cells with miR-34 induction, stronger effect = lower value.
The mark [20] stands for this setting: measured here: total cells without miR-34 induction.
[21] abbreviates: MELAS cybrid survival, CellTiter-Glo 48 h, stronger effect = higher value.
[22] abbreviates: Rieske KO mouse fibroblast survival, CellTiter-Glo 72 h.

In the case of `O=S(=O)(O)NC1CCCCC1`, the nuclear beta-catenin stimulation in [1] (at 10 µM) is 0.2% (inactive); in assay [1] (stimulation, at 2 µM), 0.3%. For the same compound, the insulin secretion stimulation in assay [2] is -1.6% (inactive). Also, the viability decrease in [3] was -5.65% (inactive). Moreover, the tube area decrease in assay [4] was -18.4% (inactive). The GLP1 secretion stimulation in [5] is -0.8% (inactive). Also, the inhibition of viability in [6] was -5.4% (inactive). The viability decrease (inhibition) in [7] is 8.9% (inactive); in [8], 1.3% (inactive). Besides, the red/green cell ratio (normalised) in assay [9] is 0.89 (inactive). In addition, the normalised cell number in assay [9] (setting [15]) was found to be 0.95; in assay [9] (setting [16]), 0.84. Besides, the fold change in [10] (setting [17]) is 0.883 (inactive) and 0.898 (inactive); in [10] (setting [18]) it was 0.921 and 0.472. In addition, the cell count in [10] (setting [19]) is 8650 and 7930; in assay [10] (setting [20]), 9790 and 8830. Besides, the z-score in [11] (setting [21]) was -0.205 (inactive); in assay [11] (setting [22]), -0.173. In addition, the remaining NAD in [12] is 10 nM (inactive).

As for `CN1CCC(=C2c3ccccc3CCc3cccnc32)CC1`, the nuclear beta-catenin stimulation was -2.3% (inactive) in assay [1] (at 10 µM) and -0.6% in assay [1] (stimulation, at 2 µM). Also, in assay [2], the insulin secretion stimulation was 9.4% (inactive). The viability decrease in assay [3] is -3.7% (inactive). Besides, in [4], the tube area decrease was 15.1% (inactive). Further, the GLP1 secretion stimulation in assay [5] was 2.5% (inactive). In assay [6], the inhibition of viability is -2.7% (inactive). For the same compound, the viability decrease (inhibition) is 13.6% (inactive) in [7] and -0.2% (inactive) in [8]. For the same compound, in assay [9], the red/green cell ratio (normalised) is 0.76 (inactive). Moreover, the normalised cell number stood at 1.26 in assay [9] (setting [15]) and 0.95 in [9] (setting [16]). Also, the fold change in [10] (setting [17]) is 0.929 (inactive) and 0.835 (inactive); in assay [10] (setting [18]) it was 0.933 and 0.421 and 1.15. Further, the cell count is 8510 and 8540 and 7120 in [10] (setting [19]); 9160 and 9200 and 8530 in [10] (setting [20]). The z-score in assay [11] (setting [21]) was -0.226 (inactive) and -0.309 (inactive) and -0.701 (inactive); in assay [11] (setting [22]) it was -0.00379 and -0.328 and -0.133. Moreover, the remaining NAD in [12] is 10 nM (inactive).

On to `CC1CCc2c(N3CCC(O)CC3)c(F)cc3c(=O)c(C(=O)O)cn1c23` (stereo not given), for which, in [13], the parasite load remaining is 84.8% (inactive) and 5.38% (inactive). The viability (usually a read-out of living cells in per cent, often relative to untreated cells) in [13] is 88.5% and 76.5%. For the same compound, the nuclear beta-catenin stimulation is 0% (inactive) in assay [1] (at 10 µM) and 0.1% in assay [1] (stimulation, at 2 µM). Further, the insulin secretion stimulation in [2] is 1.15% (inactive). In addition, the viability decrease in assay [3] was 74.1% (active). Besides, the tube area decrease in assay [4] was -22.8% (inactive). The GLP1 secretion stimulation in [5] is 4% (inactive). Moreover, in assay [6], the inhibition of viability is 59% (active). Further, the viability decrease (inhibition) in assay [7] was 37.2% (inactive); in assay [8], 5.4% (inactive). For the same compound, the red/green cell ratio (normalised) in [9] was 0.89 (inactive). Also, the figures for the normalised cell number in assay [9] (setting [15]) and in assay [9] (setting [16]) were 0.98 and 0.87, respectively. The fold change in assay [10] (setting [17]) is 0.9 (inactive) and 0.988 (inactive) and 0.927 (inactive); in assay [10] (setting [18]), 0.795 and 0.525 and 0.967. Also, the cell count in assay [10] (setting [19]) is 8750 and 7880 and 9830; in assay [10] (setting [20]) it was 9720 and 7980 and 10600. Further, the z-score in assay [11] (setting [21]) was -0.315 (inactive) and -0.705 (inactive) and 0.586 (inactive); in assay [11] (setting [22]) it was -0.0888 and -0.895 and -0.392. Further, the remaining NAD in [12] is 10 nM (inactive).

With `CNCCc1ccccn1`, the survival in [14] is 9.67 (inactive). Besides, the parasite load remaining in assay [13] was 177% (inactive) and 67% (inactive) and 40.9% (inactive). In [13], the viability is 106% and 76.5% and 92.3%. The nuclear beta-catenin stimulation was 0.2% (inactive) in assay [1] (at 10 µM) and 1.8% in [1] (stimulation, at 2 µM). Besides, the insulin secretion stimulation in [2] was -0.8% (inactive). Besides, the viability decrease in assay [3] was 5.6% (inactive). Also, the tube area decrease in assay [4] is -1.2% (inactive). The GLP1 secretion stimulation in [5] was -0.6% (inactive). For the same compound, in [6], the inhibition of viability is -13.4% (inactive). Further, the viability decrease (inhibition) is -3.4% (inactive) in [7] and 1.9% (inactive) in [8]. For the same compound, the red/green cell ratio (normalised) in assay [9] was 1.06 (inactive). For the same compound, the normalised cell number in assay [9] (setting [15]) came out at 1.06; in assay [9] (setting [16]), 1.12. Besides, the fold change is 0.848 (inactive) and 0.92 (inactive) and 0.919 (inactive) in assay [10] (setting [17]); 1.09 and 0.698 and 1.77 in [10] (setting [18]). Further, the cell count is 9020 and 8170 and 11700 in assay [10] (setting [19]); 10600 and 8880 and 12700 in assay [10] (setting [20]). Moreover, the z-score in assay [11] (setting [21]) was -0.325 (inactive) and 0.341 (inactive); in assay [11] (setting [22]) it was -0.163 and 0.19. Besides, in assay [12], the remaining NAD was 10 nM (inactive).

Regarding `CCN(CC)CCNC(C(=O)OCCC(C)C)c1ccccc1` (stereo not given), the nuclear beta-catenin stimulation is -0.8% (inactive) in assay [1] (at 10 µM) and -0.5% in [1] (stimulation, at 2 µM). Besides, the insulin secretion stimulation in [2] was 32.4% (active). Further, in assay [3], the viability decrease was 6.1% (inactive). Besides, the tube area decrease in assay [4] was -3.9% (inactive). For the same compound, the GLP1 secretion stimulation in assay [5] was 8.2% (inactive). In addition, the inhibition of viability in assay [6] was 0.2% (inactive). Also, the viability decrease (inhibition) is 26.1% (inactive) in [7] and 9.9% (inactive) in assay [8]. Besides, the red/green cell ratio (normalised) in assay [9] is 1.16 (inactive). The results for the normalised cell number in assay [9] (setting [15]) and in assay [9] (setting [16]) were 0.66 and 0.76, respectively. Besides, the fold change in assay [10] (setting [17]) was 0.979 (inactive); in assay [10] (setting [18]), 0.754. The cell count stood at 8430 in [10] (setting [19]) and 8620 in assay [10] (setting [20]). Moreover, the z-score was 0.328 (inactive) in [11] (setting [21]) and 0.121 in assay [11] (setting [22]). Also, in [12], the remaining NAD is 10 nM (inactive).

(Values after PubChem BioAssay.)
